In paper doi:10.1101/2024.03.05.583629:

The sequences below were run against pT7_6His-AlfaTag-HOXD13 (human, UniProt P35453 263-343) (assay: PADIT-seq). Settings: dsDNA, one strand shown.
Sequence of pT7_6His-AlfaTag-HOXD13 (P35453 263-343): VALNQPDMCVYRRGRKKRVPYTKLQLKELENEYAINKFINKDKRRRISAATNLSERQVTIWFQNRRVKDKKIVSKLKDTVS

Sequence	binding signal
CTCGAGGATATCAAGATCTGGCCTCGGCGGGCTAAAAGGAACCTCTAGCTAGCCGACTCACTATAGGGATAATCGCCCTGAGCAAAGACC	-0.851 ± 0.105 log2FC
CTCGAGGATATCAAGATCTGGCCTCGGCGCGCTTGCGGGAACCTCTAGCTAGCCGACTCACTATAGGGATAATCGCCCTGAGCAAAGACC	-0.651 ± 0.137 log2FC
CTCGAGGATATCAAGATCTGGCCTCGGCCTTTTAAAGGGAACCTCTAGCTAGCCGACTCACTATAGGGATAATCGCCCTGAGCAAAGACC	2.37 ± 0.0692 log2FC
CTCGAGGATATCAAGATCTGGCCTCGGCTTTTTAACAGGAACCTCTAGCTAGCCGACTCACTATAGGGATAATCGCCCTGAGCAAAGACC	2.05 ± 0.0793 log2FC
CTCGAGGATATCAAGATCTGGCCTCGGCTTGCTAAAAGGAACCTCTAGCTAGCCGACTCACTATAGGGATAATCGCCCTGAGCAAAGACC	-0.271 ± 0.11 log2FC
CTCGAGGATATCAAGATCTGGCCTCGGCGCAATAAAAGGAACCTCTAGCTAGCCGACTCACTATAGGGATAATCGCCCTGAGCAAAGACC	2.76 ± 0.0728 log2FC
CTCGAGGATATCAAGATCTGGCCTCGGCGCGTTAGCGGGAACCTCTAGCTAGCCGACTCACTATAGGGATAATCGCCCTGAGCAAAGACC	-0.986 ± 0.133 log2FC
CTCGAGGATATCAAGATCTGGCCTCGGCCGTATAAAAGGAACCTCTAGCTAGCCGACTCACTATAGGGATAATCGCCCTGAGCAAAGACC	2.31 ± 0.0858 log2FC
CTCGAGGATATCAAGATCTGGCCTCGGCGTTTTATACGGAACCTCTAGCTAGCCGACTCACTATAGGGATAATCGCCCTGAGCAAAGACC	2.62 ± 0.0803 log2FC
CTCGAGGATATCAAGATCTGGCCTCGGCTCTTTAAAAGGAACCTCTAGCTAGCCGACTCACTATAGGGATAATCGCCCTGAGCAAAGACC	2.42 ± 0.0868 log2FC
CTCGAGGATATCAAGATCTGGCCTCGGCCTTTTATCCGGAACCTCTAGCTAGCCGACTCACTATAGGGATAATCGCCCTGAGCAAAGACC	0.939 ± 0.078 log2FC
CTCGAGGATATCAAGATCTGGCCTCGGCCTTTTAGACGGAACCTCTAGCTAGCCGACTCACTATAGGGATAATCGCCCTGAGCAAAGACC	-0.199 ± 0.091 log2FC
CTCGAGGATATCAAGATCTGGCCTCGGCTTTCTAAAAGGAACCTCTAGCTAGCCGACTCACTATAGGGATAATCGCCCTGAGCAAAGACC	-0.511 ± 0.118 log2FC
CTCGAGGATATCAAGATCTGGCCTCGGCGTTTTAAGAGGAACCTCTAGCTAGCCGACTCACTATAGGGATAATCGCCCTGAGCAAAGACC	2.61 ± 0.088 log2FC
CTCGAGGATATCAAGATCTGGCCTCGGCGTAGTAAAAGGAACCTCTAGCTAGCCGACTCACTATAGGGATAATCGCCCTGAGCAAAGACC	2.18 ± 0.0733 log2FC
CTCGAGGATATCAAGATCTGGCCTCGGCTTTTTATGCGGAACCTCTAGCTAGCCGACTCACTATAGGGATAATCGCCCTGAGCAAAGACC	2.03 ± 0.081 log2FC
CTCGAGGATATCAAGATCTGGCCTCGGCACTTGGGCGGGAACCTCTAGCTAGCCGACTCACTATAGGGATAATCGCCCTGAGCAAAGACC	-1.04 ± 0.114 log2FC
CTCGAGGATATCAAGATCTGGCCTCGGCGTTATAAAAGGAACCTCTAGCTAGCCGACTCACTATAGGGATAATCGCCCTGAGCAAAGACC	2.4 ± 0.0697 log2FC
CTCGAGGATATCAAGATCTGGCCTCGGCCTTTTATCTGGAACCTCTAGCTAGCCGACTCACTATAGGGATAATCGCCCTGAGCAAAGACC	0.811 ± 0.0782 log2FC
CTCGAGGATATCAAGATCTGGCCTCGGCCTGGTAAAAGGAACCTCTAGCTAGCCGACTCACTATAGGGATAATCGCCCTGAGCAAAGACC	0.442 ± 0.0982 log2FC
CTCGAGGATATCAAGATCTGGCCTCGGCTACCTAAAAGGAACCTCTAGCTAGCCGACTCACTATAGGGATAATCGCCCTGAGCAAAGACC	-0.459 ± 0.127 log2FC
CTCGAGGATATCAAGATCTGGCCTCGGCTAGTTAAAAGGAACCTCTAGCTAGCCGACTCACTATAGGGATAATCGCCCTGAGCAAAGACC	2.53 ± 0.0756 log2FC
CTCGAGGATATCAAGATCTGGCCTCGGCCTTCCACGCGGAACCTCTAGCTAGCCGACTCACTATAGGGATAATCGCCCTGAGCAAAGACC	-1.1 ± 0.121 log2FC
CTCGAGGATATCAAGATCTGGCCTCGGCTACGTAAAAGGAACCTCTAGCTAGCCGACTCACTATAGGGATAATCGCCCTGAGCAAAGACC	0.743 ± 0.0961 log2FC
CTCGAGGATATCAAGATCTGGCCTCGGCCGCCCAATTGGAACCTCTAGCTAGCCGACTCACTATAGGGATAATCGCCCTGAGCAAAGACC	-0.555 ± 0.114 log2FC
CTCGAGGATATCAAGATCTGGCCTCGGCGCTTTAAAAGGAACCTCTAGCTAGCCGACTCACTATAGGGATAATCGCCCTGAGCAAAGACC	1.94 ± 0.0663 log2FC
